Reference: the supplement of paper PMC10849652
Of roughly 7,900 targets only a part is listed; those with a hit were picked by preference. About 0.6% of all pairs of compound and target were hits. Values without a mark were called inactive.

Tests used:
Assay in all cases: log2 fold change, soluble protein after heating vs DMSO (PISA); higher = thermal stabilisation; K562 cells, 10 uM, 30 min; active = over 0.2 and 3.5 SD of the protein, either way, in both replicates (recomputed)
[1] = compound: CS(=O)(=O)c1ccc(-c2cnc(N)c(C(=O)Nc3ccccc3)n2)cc1
How it was run: (§1)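 Aliquots of K562 cells (2×10^6 cells/mL) treated with 10 μM compound for 30 min were heated for 3 min over 48°C-58°C. After pooling and extraction in PBS with 0.5% NP-40 at 4°C, soluble protein from a 21,000xg, 90 min spin was quantified by TMTpro 16plex LC-MS/MS with channel sums equalised. Thermal stability is expressed against control samples, from duplicates, as a log2 fold change.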

[2] = compound: C[C@@H](Oc1cc(-c2cnn(C3CCNCC3)c2)cnc1N)c1c(Cl)ccc(F)c1Cl [crizotinib]
How it was run: as §1

[3] = compound: C[C@@H]1COCCN1C2=NC(=NC(=C2)C3(CC3)S(=O)(=O)C)C4=C5C=CNC5=CC=C4
How it was run: as §1

[4] = compound: C[C@H](C1=CC=C(C=C1)C(=O)NC2=C3C=CNC3=NC=C2)N
How it was run: as §1

[5] = compound: C[C@H](Nc1ncnc2nc[nH]c12)c1cc2cccc(Cl)c2c(=O)n1-c1ccccc1 [duvelisib]
How it was run: as §1

[6] = compound: Cc1cc(Nc2cc(CN3CCOCC3)c3nc(C)c(Cc4ccc(Cl)cc4F)n3n2)n[nH]1 [gandotinib]
How it was run: as §1

[7] = compound: Cc1cc(Nc2cc(N3CCN(C)CC3)nc(Sc3ccc(NC(=O)C4CC4)cc3)n2)n[nH]1 [tozasertib]
How it was run: as §1

[8] = compound: Cc1cc(SCc2sc(-c3ccc(C(F)(F)F)cc3)nc2C)ccc1OCC(=O)O
How it was run: as §1

[9] = compound: Cc1ccc(-n2nc(C(C)(C)C)cc2NC(=O)Nc2ccc(OCCN3CCOCC3)c3ccccc23)cc1 [doramapimod]
How it was run: as §1

[10] = compound: Cc1ccc(C(=O)N(CCCN)[C@@H](c2nc3cc(Cl)ccc3c(=O)n2Cc2ccccc2)C(C)C)cc1 [ispinesib]
How it was run: as §1

[11] = compound: Cc1ccc(NC(=O)c2ccc(CN3CC[C@H](N(C)C)C3)c(C(F)(F)F)c2)cc1Nc1nccc(-c2cncnc2)n1 [bafetinib]
How it was run: as §1

[12] = compound: Cc1cccc(CC(=O)N2CCc3c2ccc(-c2cn(C)c4ncnc(N)c24)c3F)n1
How it was run: as §1

[13] = compound: Cc1cn(-c2cc(NC(=O)c3ccc(C)c(Nc4nccc(-c5cccnc5)n4)c3)cc(C(F)(F)F)c2)cn1 [nilotinib]
How it was run: as §1

[14] = compound: Cc1nc(Nc2n[nH]c3c2CN(C(=O)N[C@H](CN(C)C)c2ccccc2)C3(C)C)c2sccc2n1
How it was run: as §1

[15] = compound: Cc1nc(Nc2ncc(C(=O)Nc3c(C)cccc3Cl)s2)cc(N2CCN(CCO)CC2)n1 [dasatinib]
How it was run: as §1

[16] = compound: Cc1ncc(-c2ccnc(Nc3ccc(S(C)(=O)=O)cc3)n2)n1C(C)C
How it was run: as §1

[17] = compound: Cn1cc(-c2ccc3c(c2)CCN3C(=O)Cc2cccc(C(F)(F)F)c2)c2c(N)ncnc21
How it was run: as §1

[18] = compound: Cn1cc(-c2ccc3nnc(C(F)(F)c4ccc5ncccc5c4)n3n2)cn1
How it was run: as §1

[19] = compound: Cn1cncc1[C@@](N)(c1ccc(Cl)cc1)c1ccc2c(c1)c(-c1cccc(Cl)c1)cc(=O)n2C [tipifarnib]
How it was run: as §1

[20] = compound: FC(F)(F)c1ccc(/C=C/c2nc(COc3ccc(CCCCn4ccnn4)cc3)co2)cc1 [mubritinib]
How it was run: as §1

Chain of UniProt O75976 (O75976 whole entry, looked up): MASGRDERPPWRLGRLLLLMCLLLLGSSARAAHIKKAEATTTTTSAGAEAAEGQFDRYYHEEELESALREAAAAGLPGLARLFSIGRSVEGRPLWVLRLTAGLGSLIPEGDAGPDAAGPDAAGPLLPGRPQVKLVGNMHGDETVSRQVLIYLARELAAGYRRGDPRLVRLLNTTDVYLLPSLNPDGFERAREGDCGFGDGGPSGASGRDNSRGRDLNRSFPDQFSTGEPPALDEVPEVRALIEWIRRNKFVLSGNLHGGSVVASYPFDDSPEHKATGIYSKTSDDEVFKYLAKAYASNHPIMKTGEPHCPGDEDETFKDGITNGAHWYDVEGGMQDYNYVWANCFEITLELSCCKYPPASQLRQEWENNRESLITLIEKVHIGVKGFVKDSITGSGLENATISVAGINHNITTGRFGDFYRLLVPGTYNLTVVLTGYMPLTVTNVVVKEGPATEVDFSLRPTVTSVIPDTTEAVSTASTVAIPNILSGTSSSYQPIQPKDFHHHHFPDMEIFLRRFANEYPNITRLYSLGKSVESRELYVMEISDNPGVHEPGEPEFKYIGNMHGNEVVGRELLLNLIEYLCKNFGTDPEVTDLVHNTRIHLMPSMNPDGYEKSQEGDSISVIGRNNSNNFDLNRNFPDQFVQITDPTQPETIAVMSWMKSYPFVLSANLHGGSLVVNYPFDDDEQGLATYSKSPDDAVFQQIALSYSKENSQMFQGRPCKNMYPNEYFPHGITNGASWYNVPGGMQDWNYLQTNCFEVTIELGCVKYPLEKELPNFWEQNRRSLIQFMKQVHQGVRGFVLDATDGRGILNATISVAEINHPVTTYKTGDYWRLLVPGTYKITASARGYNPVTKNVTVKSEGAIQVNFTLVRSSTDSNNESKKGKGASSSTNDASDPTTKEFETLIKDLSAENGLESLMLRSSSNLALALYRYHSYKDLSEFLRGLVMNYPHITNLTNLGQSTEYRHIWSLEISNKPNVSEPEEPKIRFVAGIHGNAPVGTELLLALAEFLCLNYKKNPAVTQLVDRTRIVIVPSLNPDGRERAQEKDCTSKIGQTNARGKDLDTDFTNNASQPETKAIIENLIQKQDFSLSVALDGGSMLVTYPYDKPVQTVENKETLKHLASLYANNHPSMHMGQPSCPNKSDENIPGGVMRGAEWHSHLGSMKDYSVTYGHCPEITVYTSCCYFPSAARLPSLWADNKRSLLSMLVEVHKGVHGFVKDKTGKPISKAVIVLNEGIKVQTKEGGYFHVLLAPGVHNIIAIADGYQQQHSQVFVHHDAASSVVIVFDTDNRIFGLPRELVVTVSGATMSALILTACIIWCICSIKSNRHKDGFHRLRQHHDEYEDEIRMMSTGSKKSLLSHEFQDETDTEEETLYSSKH
Chain of UniProt Q96JM3 (Q96JM3 whole entry, looked up): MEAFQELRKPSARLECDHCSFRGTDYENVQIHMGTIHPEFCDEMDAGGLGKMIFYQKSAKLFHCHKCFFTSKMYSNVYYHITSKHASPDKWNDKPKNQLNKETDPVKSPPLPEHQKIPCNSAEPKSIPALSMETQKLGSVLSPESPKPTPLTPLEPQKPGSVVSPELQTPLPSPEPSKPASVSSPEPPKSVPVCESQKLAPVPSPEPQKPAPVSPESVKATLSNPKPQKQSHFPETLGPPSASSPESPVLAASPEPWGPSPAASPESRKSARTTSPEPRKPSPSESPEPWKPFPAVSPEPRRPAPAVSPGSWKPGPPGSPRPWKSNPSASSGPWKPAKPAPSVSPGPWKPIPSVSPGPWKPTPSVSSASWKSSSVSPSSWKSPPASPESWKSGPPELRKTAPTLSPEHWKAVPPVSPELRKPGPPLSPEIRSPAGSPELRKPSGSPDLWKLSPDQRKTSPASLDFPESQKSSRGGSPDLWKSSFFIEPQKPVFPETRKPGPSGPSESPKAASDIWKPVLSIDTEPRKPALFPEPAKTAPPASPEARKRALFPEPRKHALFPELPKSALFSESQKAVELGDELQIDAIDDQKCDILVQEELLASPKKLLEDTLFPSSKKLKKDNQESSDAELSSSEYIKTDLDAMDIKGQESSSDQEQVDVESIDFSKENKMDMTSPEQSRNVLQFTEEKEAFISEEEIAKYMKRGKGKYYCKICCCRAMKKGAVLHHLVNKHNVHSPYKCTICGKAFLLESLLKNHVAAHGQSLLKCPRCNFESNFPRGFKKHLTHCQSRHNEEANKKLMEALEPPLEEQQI
Chain of UniProt Q9ULV3 (Q9ULV3 whole entry, looked up): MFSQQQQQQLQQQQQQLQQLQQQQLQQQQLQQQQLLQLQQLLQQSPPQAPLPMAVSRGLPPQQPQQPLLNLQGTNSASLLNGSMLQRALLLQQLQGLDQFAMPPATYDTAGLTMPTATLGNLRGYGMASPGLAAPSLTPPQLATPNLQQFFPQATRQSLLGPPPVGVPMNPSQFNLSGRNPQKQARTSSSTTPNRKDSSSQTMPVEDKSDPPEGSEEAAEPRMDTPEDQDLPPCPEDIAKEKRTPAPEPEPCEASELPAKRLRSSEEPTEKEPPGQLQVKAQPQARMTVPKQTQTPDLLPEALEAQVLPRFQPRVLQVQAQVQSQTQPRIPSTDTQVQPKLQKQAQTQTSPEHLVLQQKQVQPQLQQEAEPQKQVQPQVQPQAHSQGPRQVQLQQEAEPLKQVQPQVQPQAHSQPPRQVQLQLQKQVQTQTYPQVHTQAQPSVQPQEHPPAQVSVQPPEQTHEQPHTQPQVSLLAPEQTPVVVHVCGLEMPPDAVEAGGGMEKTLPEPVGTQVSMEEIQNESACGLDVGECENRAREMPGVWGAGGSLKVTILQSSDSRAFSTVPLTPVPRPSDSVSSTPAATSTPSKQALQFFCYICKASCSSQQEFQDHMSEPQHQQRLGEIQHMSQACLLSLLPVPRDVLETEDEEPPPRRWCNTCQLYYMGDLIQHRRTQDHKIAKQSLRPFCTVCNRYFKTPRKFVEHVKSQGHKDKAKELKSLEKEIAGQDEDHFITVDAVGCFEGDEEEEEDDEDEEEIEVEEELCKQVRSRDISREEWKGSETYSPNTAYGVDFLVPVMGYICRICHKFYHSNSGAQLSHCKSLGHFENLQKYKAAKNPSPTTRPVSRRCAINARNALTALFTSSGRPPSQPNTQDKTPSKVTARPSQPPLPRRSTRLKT
Chain of UniProt O14757 (O14757 whole entry, looked up): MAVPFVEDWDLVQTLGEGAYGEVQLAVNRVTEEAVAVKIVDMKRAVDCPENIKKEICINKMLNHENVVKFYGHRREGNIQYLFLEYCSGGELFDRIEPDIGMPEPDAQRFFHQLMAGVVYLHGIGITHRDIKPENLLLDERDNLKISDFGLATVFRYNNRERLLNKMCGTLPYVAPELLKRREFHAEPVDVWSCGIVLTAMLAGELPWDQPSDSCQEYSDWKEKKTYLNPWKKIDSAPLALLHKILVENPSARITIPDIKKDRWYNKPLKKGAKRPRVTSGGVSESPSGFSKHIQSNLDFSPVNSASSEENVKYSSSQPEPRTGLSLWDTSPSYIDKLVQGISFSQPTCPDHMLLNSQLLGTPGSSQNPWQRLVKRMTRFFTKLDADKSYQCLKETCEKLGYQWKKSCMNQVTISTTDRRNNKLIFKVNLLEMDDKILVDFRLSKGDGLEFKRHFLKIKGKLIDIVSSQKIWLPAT
Chain of UniProt Q8IUI8 (Q8IUI8 whole entry, looked up): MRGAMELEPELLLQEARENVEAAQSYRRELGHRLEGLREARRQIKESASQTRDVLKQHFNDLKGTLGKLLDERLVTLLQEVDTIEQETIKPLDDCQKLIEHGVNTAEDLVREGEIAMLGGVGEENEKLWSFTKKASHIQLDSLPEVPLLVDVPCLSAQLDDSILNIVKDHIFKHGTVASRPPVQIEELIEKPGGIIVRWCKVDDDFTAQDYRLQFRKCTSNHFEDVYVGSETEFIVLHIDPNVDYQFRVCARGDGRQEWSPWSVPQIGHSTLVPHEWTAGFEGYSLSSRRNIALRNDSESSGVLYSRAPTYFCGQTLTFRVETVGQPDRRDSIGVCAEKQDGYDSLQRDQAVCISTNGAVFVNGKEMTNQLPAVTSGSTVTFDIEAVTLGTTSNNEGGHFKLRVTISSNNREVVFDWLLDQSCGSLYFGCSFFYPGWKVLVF
Chain of UniProt Q7KZN9 (Q7KZN9 whole entry, looked up): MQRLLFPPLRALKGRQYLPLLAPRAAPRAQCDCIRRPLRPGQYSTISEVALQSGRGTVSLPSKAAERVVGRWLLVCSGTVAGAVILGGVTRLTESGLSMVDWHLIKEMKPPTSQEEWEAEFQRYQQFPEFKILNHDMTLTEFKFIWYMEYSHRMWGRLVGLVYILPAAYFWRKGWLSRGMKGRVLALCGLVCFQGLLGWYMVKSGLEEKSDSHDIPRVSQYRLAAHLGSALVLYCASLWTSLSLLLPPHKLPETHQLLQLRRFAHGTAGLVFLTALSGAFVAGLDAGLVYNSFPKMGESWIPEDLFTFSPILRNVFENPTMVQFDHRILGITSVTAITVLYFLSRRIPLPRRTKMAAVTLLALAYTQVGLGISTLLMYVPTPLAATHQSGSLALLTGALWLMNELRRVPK
Chain of UniProt Q8N4Q1 (Q8N4Q1 whole entry, looked up): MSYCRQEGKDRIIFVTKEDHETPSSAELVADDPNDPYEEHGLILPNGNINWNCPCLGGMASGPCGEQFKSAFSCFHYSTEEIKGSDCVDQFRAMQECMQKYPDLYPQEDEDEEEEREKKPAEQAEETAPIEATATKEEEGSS
Chain of UniProt Q8NHZ8 (Q8NHZ8 whole entry, looked up): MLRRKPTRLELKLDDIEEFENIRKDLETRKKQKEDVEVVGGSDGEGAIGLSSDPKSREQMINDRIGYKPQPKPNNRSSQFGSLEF

Target | log2 fold change [1] | log2 fold change [2] | log2 fold change [3] | log2 fold change [4] | log2 fold change [5] | log2 fold change [6] | log2 fold change [7] | log2 fold change [8] | log2 fold change [9] | log2 fold change [10] | log2 fold change [11] | log2 fold change [12] | log2 fold change [13] | log2 fold change [14] | log2 fold change [15] | log2 fold change [16] | log2 fold change [17] | log2 fold change [18] | log2 fold change [19] | log2 fold change [20]
CHAMP1 (UniProt Q96JM3) | 0.02 | -0.154 | 0.074 | -0.071 | -0.076 | -0.046 | 0.045 | -0.049 | -0.003 | -0.185 | -0.134 | 0.049 | 0 | -0.132 | -0.092 | -0.123 | 0.026 | 0.067 | 0.014 | 0.056
CHEK1 (UniProt O14757) | 0.011 | -0.116 | 0.044 | 0.049 | 0.059 | -0.122 | -0.023 | 0.008 | -0.009 | 0.039 | -0.053 | 0.02 | -0.05 | -1.17 (active) | -0.064 | 0.002 | 0.021 | -0.022 | 0.005 | 0.048
CIZ1 (UniProt Q9ULV3) | -0.008 | -0.097 | 0.017 | -0.079 | 0.004 | -0.121 | 0.022 | 0.016 | 0.005 | -0.015 | -0.063 | 0.013 | 0.016 | -0.181 | -0.016 | -0.063 | 0.021 | -0.066 | 0.008 | 0.019
COX15 (UniProt Q7KZN9) | -0.008 | -0.015 | 0.041 | 0.006 | 0.035 | -0.07 | -0.029 | -0.033 | -0.023 | -0.016 | 0.09 | -0.02 | -0.013 | 0.02 | 0.078 | -0.034 | 0.008 | -0.023 | 0.046 | 0.038
CDC26 (UniProt Q8NHZ8) | 0.036 | 0.153 | 0.016 | 0.212 | -0.097 | -0.033 | 0.096 | -0.021 | -0.017 | 0.406 | -0.034 | 0.162 | -0.011 | -0.059 | 0.143 | 0.029 | 0.179 | -0.027 | 0.131 | -0.028
CRLF3 (UniProt Q8IUI8) | 0.053 | -0.015 | 0.048 | 0.017 | 0.076 | 0.016 | 0.021 | 0.019 | 0.138 | -0.059 | -0.032 | -0.045 | -0.043 | -0.117 | -0.145 | 0.011 | 0.025 | 0.024 | -0.018 | 0.032
CHCHD4 isoform 2 (UniProt Q8N4Q1) | -0.041 | 0.017 | 0.156 | -0.272 | -0.217 | -0.079 | 0.182 | 0.022 | 0.069 | -0.074 | 0 | 0.764 (active) | -0.054 | -0.015 | -0.121 | -0.039 | -0.185 | -0.059 | -0.208 | 0
CPD (UniProt O75976) | 0 | -0.294 (active) | 0.002 | 0.019 | 0.036 | 0.033 | -0.036 | -0.01 | 0.028 | -0.174 | -0.07 | 0.01 | -0.007 | -0.033 | 0.026 | -0.029 | -0.029 | 0.026 | 0.055 | -0.009
